Sampled rows, rich in hits. Any-hit rate of the full collection: about 2%.
FAS TE block = FAS thioesterase (human) inhibition | P49327 | recombinant FAS-TE, OMFH fluorogenic substrate, fluorescence endpoint | inhibition, % at 15 µM | 360,000 tested, 0.67% active | AID 602261;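 active means compounds whose normalised, plate-corrected inhibition of enzyme fluorescence in the single-dose primary screen is 50% or more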;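 further: 0% = DMSO with enzyme and 100% = substrate without enzyme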
ADAM17 inh = ADAM17 inhibition, QFRET primary screen; AID 720648; P78536; 370,000 tested, 0.83% active; inhibition, % at 6.95 µM; recombinant ADAM17, EDANS/DABCYL FRET peptide cleavage;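 active means inhibition above the mean of compounds lying between control limits plus 3 SD, set per campaign, cut at about 8.5% in these data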;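 further: 0% = DMSO-only wells as the low control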
NPR1 activator = GC-A (human) enzyme activation; HEK293 GC-A cells, cGMP TR-FRET, EC30 ANP; 0% at EC30 ANP, 100% saturating ANP; 370,000 tested, 0.14% active; activation, % at 10 µM; AID 1671463; in the data active means activation above about 40%
NPR2 activator = GC-B (human) receptor activation; HEK293-GC-B cells, CNP EC30, cGMP TR-FRET; 0% at EC30 CNP, 100% saturating CNP; activation, % at 10 µM; 370,000 tested, 0.11% active; AID 1920062;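 active means activation at 10 µM reaching about 35% in either raw or pattern-adjusted values, limit read from the data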
Target sequence (P20594 whole entry, looked up): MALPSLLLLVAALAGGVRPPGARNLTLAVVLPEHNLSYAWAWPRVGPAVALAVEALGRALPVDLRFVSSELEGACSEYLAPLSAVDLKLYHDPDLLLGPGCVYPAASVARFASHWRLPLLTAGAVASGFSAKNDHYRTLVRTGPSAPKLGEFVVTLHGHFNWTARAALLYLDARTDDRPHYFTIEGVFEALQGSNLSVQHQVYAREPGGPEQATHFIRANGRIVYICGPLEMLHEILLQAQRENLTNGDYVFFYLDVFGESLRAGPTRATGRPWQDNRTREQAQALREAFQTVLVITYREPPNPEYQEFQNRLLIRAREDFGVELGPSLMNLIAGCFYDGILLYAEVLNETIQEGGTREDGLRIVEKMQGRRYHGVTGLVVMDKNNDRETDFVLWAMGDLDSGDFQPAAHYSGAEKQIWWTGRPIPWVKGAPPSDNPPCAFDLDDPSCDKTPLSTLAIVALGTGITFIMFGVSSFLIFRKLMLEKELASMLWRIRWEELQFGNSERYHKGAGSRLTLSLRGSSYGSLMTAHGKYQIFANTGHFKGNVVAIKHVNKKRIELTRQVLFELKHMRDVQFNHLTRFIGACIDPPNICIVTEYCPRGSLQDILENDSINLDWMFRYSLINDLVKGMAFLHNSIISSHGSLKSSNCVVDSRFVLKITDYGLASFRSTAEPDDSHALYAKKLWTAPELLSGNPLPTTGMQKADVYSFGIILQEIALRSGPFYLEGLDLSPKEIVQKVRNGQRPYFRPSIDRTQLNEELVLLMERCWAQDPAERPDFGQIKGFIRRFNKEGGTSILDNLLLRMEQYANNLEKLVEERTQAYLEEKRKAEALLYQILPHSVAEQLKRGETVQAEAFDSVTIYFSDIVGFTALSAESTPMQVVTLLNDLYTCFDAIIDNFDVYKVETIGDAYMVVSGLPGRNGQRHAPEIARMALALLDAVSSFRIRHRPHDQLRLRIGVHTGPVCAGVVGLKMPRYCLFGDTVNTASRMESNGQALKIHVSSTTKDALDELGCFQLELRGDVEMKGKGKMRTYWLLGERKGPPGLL
ADAM10 inh = ADAM10 inhibition, QFRET primary screen | inhibition, % at 7 µM | AID 720582 | recombinant ADAM10, EDANS/DABCYL FRET peptide cleavage, 3 h | 370,000 tested, 0.62% active | O14672;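 active means inhibition above a per-campaign cutoff equal to the mean of compounds falling between control-based bounds plus 3 SD, cut at about 20% in these data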;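 further: 0% = DMSO wells while the 100% control is not disclosed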
FAS-TE conf = confirmation of human fatty acid synthase thioesterase inhibitors; shares compounds with FAS TE block; recombinant FAS-TE, OMFH fluorogenic substrate, fluorescence; inhibition, % at 15 µM; 2,300 tested, 45% active; AID 624325;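 active means compounds inhibiting the enzyme by at least 50% at 15 µM in any one of the replicates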;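 further: 0% = enzyme with DMSO only and 100% = wells lacking enzyme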
ADAM10 confirm = human ADAM10 inhibition, confirmation; ADAM10 QFRET peptide cleavage, EDANS fluorescence; inhibition, % at 6.95 µM; shares compounds with ADAM10 inh; 2,100 tested, 1% active;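 active means inhibition above about 20% chosen separately for each screening run, limit read from the data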;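 further: 0% = DMSO wells and 100% = marimastat wells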
ADAM17 ctr = ADAM17 inhibition, counter-screen for ADAM10 exosite hits; ADAM17 QFRET peptide cleavage, EDANS fluorescence; shares compounds with ADAM10 inh; 2,100 tested, 0.5% active; inhibition, % at 6.95 µM;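 active means mean triplicate inhibition above the solvent-only control wells' mean plus 3 SD, cut at about 12% in these data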;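 further: 0% = DMSO wells and 100% = marimastat wells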
ADAM10 counter = inhibits human ADAM10 in ADAM17 exosite counter-screen | AID 743256 | 2,900 tested, 47% active | inhibition, % at 6.95 µM | shares compounds with ADAM17 inh | recombinant ADAM10, EDANS/DABCYL FRET peptide cleavage, 3 h;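 active means mean inhibition over the triplicate runs exceeds the activity threshold set in the earlier primary screen, cut at about 20% in these data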;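 further: 0% = DMSO wells and 100% = marimastat wells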
ADAM17 confirm = human ADAM17 inhibition, confirmation | 2,900 tested, 65% active | recombinant ADAM17, EDANS/DABCYL QFRET peptide cleavage | shares compounds with ADAM17 inh | inhibition, % at 6.95 µM;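 active means mean inhibition across replicates above the hit cutoff set in the primary screen, cut at about 8.5% in these data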;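 further: 0% = DMSO wells and 100% = marimastat wells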
An asterisk follows results filed as active; / = no result given.

SMILES	FAS TE block	ADAM17 inh	NPR1 activator	NPR2 activator	ADAM10 inh	FAS-TE conf	others
N#Cc1ccc(NC(=S)N2Cc3ccc(Br)cc3-n3nncc3C2)cc1	/	0	1	-3	-9	/
O=Cc1cn(Cc2cccc([N+](=O)[O-])c2)c2ccccc12	55*	2	-19	-13	8	59*
COc1ccc2nc(-c3ccc(CN4CCC(n5c(=O)[nH]c6ccccc65)CC4)cc3)c(-c3ccccc3)nc2c1	76*	-34	3	8	-157	11
O=C(NC(Cc1ccccc1)P(=O)(O)Oc1ccccc1)OCc1ccccc1 (centres undefined)	/	-1	1	1	0	/
COc1ccc(-n2nnnc2C(CCc2ccccc2)N2CCC(n3c(=O)[nH]c4ccccc43)CC2)cc1 (centres undefined)	38	8	-4	10	18	/
O=c1[nH]c2ccccc2n1C1CCN(Cc2ccc(-c3nc4ccccc4nc3-c3ccccc3)cc2)CC1	61*	-12	3	10	-42	3
O=C1CC[C@@]2(O)[C@H]3Cc4ccc(O)c5c4[C@@]2(CCN3CC2CC2)C1O5 (some centres undefined)	/	-1	-3	-5	5	/
S=C(NCCc1ccccc1)N1Cc2cc(Br)ccc2-n2nncc2C1	62*	2	-6	-10	6	25*
Cc1cccc(C)c1-n1nnnc1C(CCc1ccccc1)N1CCC(n2c(=O)[nH]c3ccccc32)CC1 (centres undefined)	54*	-5	-5	5	-11	12
C=CCn1c(=O)c(C=Nc2c(OC)cccc2[N+](=O)[O-])c(O)n(CCCC)c1=O	70*	-1	12	5	-1	20
CN1C(=O)[C@@]23C[C@]4(c5c[nH]c6ccccc56)c5ccccc5N(S(=O)(=O)c5ccccc5)[C@@H]4N2C(=O)[C@@H]1SS3	/	-2	-17	13	-2	/
Clc1ccccc1CN1CCN(c2ccccc2)CC1	5	2	-1	3	8	/
Cc1ccc(N2Cc3ccccc3-n3nncc3C2)cc1	/	3	-4	-6	-5	/
CC[C@H](C)[C@@H]1OC(=O)[C@H](C(C)C)N(C)C(=O)[C@H](C(C)C)NC(=O)[C@@H](C)[C@@H](CCCC#CBr)OC(=O)[C@H](C(C)C)N(C)C(=O)C2CCCN2C1=O (some centres undefined)	/	-7	3	5	0	/
COc1ccc(-n2nnnc2C(c2ccccc2OC(F)(F)F)N2CCC(n3c(=O)[nH]c4ccccc43)CC2)cc1 (centres undefined)	60*	10*	-4	-8	30*	2	ADAM10 confirm=7;ADAM17 ctr=2;ADAM10 counter=34*;ADAM17 confirm=20*
COC(=O)C1=C(c2ccccc2OCc2ccccc2)C[C@@H]2CC[C@H]1N2C(=O)NCc1cccc(F)c1	10	1	-9	-17	3	/
COc1cccc(C(c2nnnn2-c2c(C)cccc2C)N2CCC(n3c(=O)[nH]c4ccccc43)CC2)c1OC (centres undefined)	82*	5	-5	-2	18	4
CCOc1c(Cl)cc(CNCCc2c[nH]c3ccccc23)cc1OC	-4	5	-13	-12	10	/
COc1ccc(-n2nnnc2C(c2ccnc3ccccc23)N2CCC3(CC2)C(=O)NCN3c2ccccc2)cc1 (centres undefined)	6	-1	-9	-3	3	/
COc1ccc(C(c2nnnn2-c2ccc3c(c2)OCCO3)N2CCC(n3c(=O)[nH]c4ccccc43)CC2)cc1 (centres undefined)	54*	6	2	9	16	15
CCCCn1c(O)c(C=NCc2ccc3c(c2)OCO3)c(=O)[nH]c1=O	-1	-2	0	1	-4	/
O=C(NCCN1CCC2(CC1)C(=O)NCN2c1ccccc1)c1ccc(OC(F)(F)F)cc1	/	-8	-4	-6	-15	/
O=c1[nH]c2ccccc2n1C1CCN(Cc2ccc(-c3nc4ccc(F)cc4nc3-c3ccccc3)cc2)CC1	63*	-2	7	8	-23	10
CN1CCc2nc(SCc3ccccc3Br)c(C#N)cc2C1	54*	-12	8	6	-59	45*
O=C1C=CC(=O)C2C1C1(Cl)C(Cl)=C(Cl)C2(Cl)C1(Cl)Cl (centres undefined)	60*	9	-6	-7	27*	57*	ADAM10 confirm=7;ADAM17 ctr=3
SMILES	FAS TE block	ADAM17 inh	NPR1 activator	NPR2 activator	ADAM10 inh	FAS-TE conf	others
O=c1[nH]c2ccccc2n1C1CCN(C(CCc2ccccc2)c2nnnn2-c2ccc3c(c2)OCCO3)CC1 (centres undefined)	89*	0	-5	4	10	17
NC(Cc1ccccc1)[P+](=O)O (centres undefined)	/	-3	3	4	-4	/
COC(=O)C1=C(c2ccc(F)cc2OCc2ccccc2)C[C@@H]2CC[C@H]1N2C(=O)NCCOc1ccccc1	18	4	-6	-8	11	/
COc1ccc(-n2nnnc2C(c2ccccc2OC(F)(F)F)N2CCC3(CC2)C(=O)NCN3c2ccccc2)cc1 (centres undefined)	60*	9.4*	-4	-1	25*	31	ADAM10 confirm=7;ADAM17 ctr=2;ADAM10 counter=31*;ADAM17 confirm=15*
O=C(O)c1cc2ccccc2n1C1CCN(Cc2ccccc2)CC1	/	0	0	3	-1	/
C#C[C@]1(O)[C@H](O)CC2C3CC[C@H]4C[C@@H](O)CC[C@]4(C)C3CC[C@@]21C (some centres undefined)	-3	-5	3	-3	-9	/
Cc1c(C(=O)c2cccc3ccccc23)c2cccc3c2n1[C@H](CN1CCOCC1)CO3	32	5	-19	-12	20*	/	ADAM10 confirm=6;ADAM17 ctr=1
Cc1ccc2nc(-c3ccc(CN4CCC(n5c(=O)[nH]c6ccccc65)CC4)cc3)c(-c3ccccc3)nc2c1	72*	-5	5	2	-33	12
